# Results from PubChem BioAssay AID540256 (National Center for Advancing Translational Sciences (NCATS), 2011).
# Out of some 300,000 compounds screened, about 3,700 (1.2%) were called active. Not shown: some 20% with an inconclusive outcome. Only a selection was taken, and actives are over-represented in it overall. A number with no mark means an inactive call. Calls follow the shape of the full dose curve; tested in HEK293 cells.
# Assay: qHTS for Inhibitors of binding or entry into cells for Lassa Virus; also: nearly all actives have a fitted effect of over 50% in size
# Details: Lassa virus pseudotype entry inhibition, cell reporter; series mostly up to 37.9 µM; activity change, negative = inhibition: at the top concentration
# % is scaled to controls: 0 for no effect and ±100 for the full control effect; potency is read from the fitted curve at half-maximal effect.
Structure (SMILES),"activity change, negative = inhibition",Potency
CCOc1ccccc1/C=N/Nc1nc2ccccc2o1,-2.18%,
O=C(CN1CCC(NC(=O)Nc2ccccc2)CC1)Nc1cccc([N+](=O)[O-])c1,9.38%,
COC(=O)c1ccccc1NC(=O)C(Cc1ccccc1)N1Cc2ccccc2C1=O (stereo unspecified),-19.6% [at 46.1 µM],
CN(CC(=O)Nc1ccccc1C(F)(F)F)C(=O)Cc1ccccc1F,1.54%,
Cc1cc(C(=O)CCl)c(C)n1CC1COc2ccccc2O1 (stereo unspecified),-4.21%,
O=C(CSc1nncs1)NC1CCCc2ccccc21 (stereo unspecified),14% [at 46.1 µM],
CC(C)Sc1nc(N)nc2c1ncn2C1OC(CO)C(O)C1O (stereo unspecified),10.1% [at 46.1 µM],
CCC1(C)Cc2c(sc3[nH]c(=S)n(Cc4ccccc4)c(=O)c23)CO1 (stereo unspecified),,5.62 µM (active)
CCc1nn(CCCC(=O)Nc2ccc(C)c(C)c2)c(=O)c2cc3occc3n12,-0.66% [at 46.1 µM],
COC(=O)c1ccc(C(=O)OC)c(NC(=S)N2CCN(c3cc(Cl)ccc3C)CC2)c1,,4.47 µM (active)
Cc1ccc(-c2csc(NC(=O)Cc3cccs3)n2)cc1C,,15.8 µM (active)
CC(C)NC(=O)c1ccc(Cl)cc1Cl,12.8% [at 46.1 µM],
Cc1nc2cc3c(cc2s1)OCO3,3.6%,
CC(Nc1nc(N2CCCC2)nc2ccccc12)c1ccccc1 (stereo unspecified),,12.6 µM (active)
Cc1ccc(NC(=O)C(C)OC(=O)C2CC3CCCC(C2)C3=O)cc1S(=O)(=O)N1CCOCC1 (stereo unspecified),-0.229%,
Cc1ccc(S(=O)(=O)N(CC(=O)Nc2cccc([N+](=O)[O-])c2)Cc2ccc(Cl)cc2)cc1,-10.6%,
O=C(Nc1c(Br)cc2c(c1Br)Cc1cc([N+](=O)[O-])ccc1-2)C(Cl)Cl,-2.9% [at 46.1 µM],
CN(C)c1ccc(NC(=S)N(CCc2ccccc2)C2CC(=O)N(c3c(Cl)cccc3Cl)C2=O)cc1 (stereo unspecified),,3.55 µM (active)
CCCCN1C(=O)c2[nH]nc(-c3ccccc3O)c2C1c1cccc(OCc2ccccc2)c1 (stereo unspecified),,1.58 µM (active)
COc1ccc(C(=O)O/N=C(\N)Cc2ccc(Cl)cc2Cl)cc1OC,,20 µM (active)
CCOc1cc(N2CCOCC2)c(OCC)cc1NC(=O)COc1cccc(Cl)c1,-6.69%,
O=C(Nc1nnc(S(=O)(=O)N2CCCc3ccccc32)s1)c1cccc(F)c1,0.0572% [at 46.1 µM],
COc1cc(C(c2c(NC(=O)c3ccco3)sc(C)c2C)N2CCOCC2)cc(OC)c1OC (stereo unspecified),-2.37%,
NC(=O)c1ccccc1N(Cc1ccccc1)S(=O)(=O)c1ccccc1,-13.9% [at 46.1 µM],
CCc1ccc(C(CNc2nc(C(F)(F)F)nc3ccccc23)N(C)C)cc1 (stereo unspecified),,10 µM (active)
CC(=O)OCC(=O)C1(O)CCC2C3CC(C)C4=CC(=O)CCC4(C)C3C(O)CC21C (stereo unspecified),-11.5% [at 46.1 µM],

Structure (SMILES),"activity change, negative = inhibition",Potency
Cc1ccccc1NC(=O)c1cc(S(=O)(=O)N2CCOCC2)cs1,11.5%,
CC(=O)c1ccc(S(=O)(=O)NC2CC(=O)N(c3ccc4c(c3)OCCO4)C2)cc1 (stereo unspecified),-2.24%,
COc1cccc(/C=N/NC(=O)c2[nH]nc3c2CCc2ccccc2-3)c1O,,12.6 µM (active)
O=C(Nc1nc2ccc([N+](=O)[O-])cc2s1)c1ccncc1,27.1% [at 46.1 µM],
CC(C)(C)C(=O)COC(=O)c1cc(S(=O)(=O)N2CCCCC2)ccc1N1CCOCC1,4.41%,
CC(C)(C)OC(=O)NNc1c2ccccc2nc2ccccc12,,12.6 µM (active)
O=C(CN1CCN(c2ccc(O)cc2)CC1)NC1CCCc2ccccc21 (stereo unspecified),-29.6%,
COc1cccc(NC(=O)C/C(C)=N/NC(=O)C2CCCCC2)c1,2.41%,
CCn1c(SCC(=O)Nc2ccc(Br)cc2)nc2sc3c(c2c1=O)CCN(C)C3,13.2% [at 46.1 µM],
CCOC(=O)CN1C(C(=O)c2ccccc2)=C(OC(=O)C(C)(C)C)c2ccccc2S1(=O)=O,10.1% [at 46.1 µM],
CCOC(=O)C1CCN(C(=O)COc2cccc3ccccc23)CC1,17.3% [at 46.1 µM],
CC(Sc1nncn1C)C(=O)NCCC1=CCCCC1 (stereo unspecified),16.2% [at 46.1 µM],
CCCC(O)(c1ccccc1)C(c1ccccc1)c1ccccn1 (stereo unspecified),13.1% [at 46.1 µM],
CNC(=O)COC(=O)c1cc(-c2ccc(OC)cc2)nc2ccccc12,-36.8% [at 46.1 µM],
Cc1cc(C)cc(NC(=O)NC2CCCCCCC2)c1,-5.73% [at 46.1 µM],
CCC(=O)N1CCN(c2ccccc2NC(=O)COc2cccc(C)c2C)CC1,-25.8%,
CCS(=O)(=O)Nc1ccc(C2=NN(C(C)=O)C(c3cccs3)C2)cc1 (stereo unspecified),-18.5%,
O=C(N/C(=C/c1ccc(Cl)cc1)C(=O)N1CCCCC1)c1ccco1,4.09%,
O=C1CCN(C(=S)NCCc2ccccc2)CC1,4.58%,
Cc1c(CCO)c(=O)[nH]n1C(=O)c1c(F)cccc1F,,4.11 µM (active)
COc1ccc(C(C(=O)NC2CCCCC2)N(C(=O)c2snc(C(N)=O)c2N)c2ccccc2OC)cc1 (stereo unspecified),,10 µM (active)
O=C(Cc1ccccc1)Nc1cccc(NC(=O)c2ccccc2)c1,-29.8%,
O=C(Nc1ccccc1F)c1ccc2c(c1)OCO2,-20.6% [at 46.1 µM],
O=C(O)C(=Cc1ccccc1[N+](=O)[O-])c1ccccc1,-6.44% [at 46.1 µM],
COc1cc(C2C(C(=O)c3cccs3)=C(O)C(=O)N2CCN2CCOCC2)ccc1OCCC(C)C (stereo unspecified),-8.18% [at 46.1 µM],
CCC1([N+](=O)[O-])COC(c2ccc(C(C)C)cc2)OC1 (stereo unspecified),0.913% [at 46.1 µM],

Structure (SMILES),"activity change, negative = inhibition",Potency
CCOC(=O)c1c(-c2cccc(C)c2)csc1NC(=O)c1c(-c2ccccc2)noc1C,,0.562 µM (active)
O=C(COC(=O)c1ccc(Oc2ccccc2)cc1)Nc1nnc(-c2ccccc2)o1,11.2%,
Cn1cccc1C(=O)OCC(=O)c1ccc(Br)s1,22.3%,
COc1ccc(/C=N/NC(=O)c2cc(-c3cccc(C)c3)nc3ccccc23)cc1O,,7.08 µM (active)
CCc1cccc(C)c1NC(=S)N(CCCN1CCN(C)CC1)Cc1cccs1,9.25%,
O=C(CSc1nc2[nH]c(=O)[nH]c(=O)c2s1)Nc1cccc(F)c1,9.68%,
Cc1ccc(S(=O)(=O)N2CCC(C(=O)NCCC3=CCCCC3)CC2)cc1C,-19.8%,
Cc1cc(C)nc(Nc2n[nH]c(-c3ccccc3N)n2)n1,,6.31 µM (active)
COc1cc(C(=O)N2CCN(c3ccc(Nc4ccc(C)cc4)nn3)CC2)cc(OC)c1OC,-25.3% [at 46.1 µM],
O=C(Nc1nncs1)c1ccccc1NS(=O)(=O)c1cccs1,7.55%,
Cc1nnc(SCC(=O)N2CCc3ccccc3C2)s1,15.2%,
CCc1ccc(NC(=O)CN2CCC(C(=O)c3ccc(OC)cc3)CC2)cc1,4.84% [at 46.1 µM],
Cc1cc(C)cc(NC(=S)NCc2ccc(F)cc2)c1,11.6%,
CN(C)S(=O)(=O)c1cccc(NC(=O)COC(=O)C2(c3ccccc3F)CCCC2)c1,,4.11 µM (active)
O=C(COC(=O)c1ccc2c(c1)OCCO2)NCc1ccccc1Cl,-12.6% [at 46.1 µM],
CN(C)S(=O)(=O)c1ccc(N2CCCC2)c(C(=O)Nc2ccc(Br)cc2F)c1,-5.54%,
O=C(/C=C/c1ccccc1)c1ccccc1O,-11.3%,
NC(=O)Cc1nc2scc(-c3ccc(Cl)cc3)c2c(=O)[nH]1,-28.5% [at 46.1 µM],
c1ccc2c(c1)C(=NC1CCCCC1)NC2=NC1CCCCC1,,13 µM (active)
Cc1cccc(N(C(=O)Cc2cccs2)C(C(=O)NCc2ccco2)c2ccncc2)c1 (stereo unspecified),-4.42%,
CC(=O)c1ccc(NC(=O)COc2ccccc2-c2nc(-c3ccccc3)no2)cc1,3.33% [at 46.1 µM],
Cc1ccc(CNC(=O)COc2ccc(S(=O)(=O)NC(C)C)cc2)cc1,-27.2%,
CC(Nc1nc(N2CCOCC2)nc2ccccc12)c1ccccc1 (stereo unspecified),-28.7%,
CCc1nnc(SCc2c(F)cccc2Cl)c2cc3sccc3n12,-13.9% [at 46.1 µM],
CC(Sc1nc2ccccc2c(=O)n1Cc1ccco1)C(=O)c1ccccc1 (stereo unspecified),,4.11 µM (active)
CSc1ncccc1C(=O)NCC(c1ccco1)N1CCCCC1 (stereo unspecified),1.83%,

Structure (SMILES),"activity change, negative = inhibition",Potency
COc1ccc(N=C2C=CC(=O)O2)cc1,9.08% [at 46.1 µM],
CCS(=O)(=O)Nc1ccc(C2=NN(S(=O)(=O)c3ccc(F)cc3)C(c3ccco3)C2)cc1 (stereo unspecified),,7.3 µM (active)
COc1ccccc1NC(=O)Nc1nc(CC(=O)Nc2ccccc2F)cs1,3.87%,
CSc1ncc(Sc2ccccc2)c(C(=O)O)n1,-7.12%,
O=C(Nc1ccn(Cc2ccccc2F)n1)c1ccc(COc2ccc(Cl)cc2Cl)o1,,10 µM (active)
NS(=O)(=O)c1ccc(NC(=O)COC(=O)C2(c3ccc(F)cc3)CCCC2)cc1,-23.2%,
O=C(NCCSCc1ccccc1)c1ccc(Cl)c(S(=O)(=O)N2CCOCC2)c1,2.76%,
CCN(C(=O)CSc1cccc[n+]1[O-])c1ccccc1,-2.75%,
O=C(Nc1cccc([N+](=O)[O-])c1)c1ccc2c(c1)OCO2,-0.181%,
S=C(NCc1ccc(Cl)cc1)NC1CCCCC1,-10.7%,
Fc1ccccc1OCCCCn1cncn1,19.3%,
CCOc1ccc(C(=O)CCC(=O)NC2=NCCS2)cc1,2.25%,
COc1ccccc1N1CCN(c2nc(C)cc(=O)[nH]2)CC1,3.38% [at 46.1 µM],
Cc1cc(C)c2nc(NC(=O)c3ccc4c(c3)OCO4)sc2c1,-1.22%,
CN(c1cccc(NC(=O)Nc2ccc(Cl)cc2)c1)S(C)(=O)=O,-26.4%,
Cc1ccc(-c2csc(NC(=O)c3cccs3)n2)cc1,0.307%,
O=C(Nc1cc(S(=O)(=O)N2CCCCC2)ccc1Cl)C1COc2ccccc2O1 (stereo unspecified),-24.8%,
Cc1ccc(C(=O)NCC(=O)OCC(=O)NC2CCCCCCC2)cc1,-7.65% [at 46.1 µM],
O=C1c2ccccc2C(=O)C1C(=O)C1CC1,12.7% [at 46.1 µM],
C/C(CC(=O)Nc1cccc(F)c1)=N\NC(=O)C(=O)NC1CCCCC1,3.34%,
O=C1c2ccccc2C(=O)c2c1cccc2N1CCN(C/C=C/c2ccccc2)CC1,-2.1%,
N#Cc1ccccc1S(=O)(=O)N1CCN(C(=O)c2cc(-c3ccccc3)nn2-c2ccccc2)CC1,-31.9%,
Cc1cc2c(cc3c(SCc4nc(-c5ccccc5)oc4C)nnc(C)n32)o1,28.3% [at 46.1 µM],
